# This is a sample that favours compounds with a hit; in the whole collection about 2% have one here.
# aSyn rescue: inhibitors of alpha-synuclein toxicity in yeast; 0.14% of 370,000 active; Potency, µM (doses to about 46.1 µM), inactives show top-dose growth rescue (activation), hits mostly activators; Yeast expressing alpha-synuclein, growth rescue, BacTiter-Glo, 24 h; AID 652106; note: potency is the fitted concentration of half-maximal effect; % of control where 0% means no effect; nearly all actives have a fitted effect of over 65% in size
#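 Galactose-induced alpha-syn yeast (OD600=0.02, raffinose-pregrown) + pinned cpd, 24 hr, 30 deg C; growth by BacTiter-Glo luminescence. Growth restoration scores as activation.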
# TDP-43 yeast inh: inhibitors of TDP-43 toxicity in yeast; Potency, µM (top dose mostly 46.1 µM), inactives show at the top dose growth rescue (activation), actives largely listed as activators; TDP-43 expressing yeast growth rescue, BacTiter-Glo, 24 h; 1.8% of 410,000 active; note: potency is the fitted concentration of half-maximal effect; % of control where 0% means no effect; nearly all actives have a fitted effect of over 50% in size
#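 Galactose-induced TDP-43 yeast, OD600=0.02, compound pinned; 24 hr, 30 deg C; BacTiter-Glo luminescence for growth. Inhibitors of TDP-43 toxicity read as activators.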
# LDHA inh: LDHA (human) enzyme inhibition. P00338. purified LDHA, NADH/diaphorase-resazurin fluorescence; stronger effect = lower value. activity change, % (values are at about 110 or 230 µM). 0.15% of 480,000 active. AID 1347041; in the data active = activity change below about -30%; inconclusive = mostly about -25% to -30%;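 note: plate controls were DMSO wells for no effect and wells without enzyme for full effect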
#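 Human LDH5 (2 nM) was incubated with 0.06 mM NADH and 0.2 mM pyruvate for 5 min at room temperature in Tris pH 7.4. Remaining NADH was coupled through diaphorase/resazurin, and resorufin fluorescence was read at 0 and 20 min.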
# Abeta rescue: restores growth of yeast expressing A-beta42 peptide. yeast expressing A-beta42, growth rescue, OD600, 48 h; response scale: 0% DMSO, 100% iron-clioquinol control. Potency, µM (top dose mostly 46.1 µM), hits mostly activators. 0.063% of 410,000 active; note: potency is the fitted concentration of half-maximal effect; nearly all actives have a fitted effect of over 55% in size
#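 Yeast A-beta toxicity model in growth medium with pinned compounds, 48 h at 30 C; growth read as absorbance at 600 nm. Normalized to FeCl3/clioquinol equimolar mix (positive) and DMSO (negative).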
# FUS suppressor: FUS proteinopathy suppression in yeast; S. cerevisiae FUS-expressing, growth rescue, OD600, 24 h; Potency, µM (titrated, usually from 76.6 µM), actives largely listed as activators; 0.24% of 390,000 active; AID 1347120;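 note: potency is the fitted concentration of half-maximal effect; plate controls were DMSO vehicle for no effect and reference control for full effect; nearly all actives have a fitted effect of over 55% in size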
#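 Yeast expressing FUS under galactose induction, OD 0.005 in 2% galactose medium; compounds in a dilution series, 24 h at 30C. Growth rescue by absorbance at 600 nm; CP55940 positive control, DMSO negative.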
# IDH1 R132H inh: blocks human mutant IDH1 R132H enzyme; O75874; AID 602179; IDH1-R132H enzyme, NADPH consumption, diaphorase/resazurin fluorescence; Potency, µM (series often up to 76.6 µM), without a hit: at the top dose activity change, negative = inhibition, actives largely listed as inhibitors; 0.093% of 390,000 active; note: potency is the fitted concentration of half-maximal effect; % is set by controls: 0 for no effect and ±100 for the full control effect; nearly all actives have a fitted effect of over 65% in size
# Target sequence (O75874 whole entry R132H, stated change not applied): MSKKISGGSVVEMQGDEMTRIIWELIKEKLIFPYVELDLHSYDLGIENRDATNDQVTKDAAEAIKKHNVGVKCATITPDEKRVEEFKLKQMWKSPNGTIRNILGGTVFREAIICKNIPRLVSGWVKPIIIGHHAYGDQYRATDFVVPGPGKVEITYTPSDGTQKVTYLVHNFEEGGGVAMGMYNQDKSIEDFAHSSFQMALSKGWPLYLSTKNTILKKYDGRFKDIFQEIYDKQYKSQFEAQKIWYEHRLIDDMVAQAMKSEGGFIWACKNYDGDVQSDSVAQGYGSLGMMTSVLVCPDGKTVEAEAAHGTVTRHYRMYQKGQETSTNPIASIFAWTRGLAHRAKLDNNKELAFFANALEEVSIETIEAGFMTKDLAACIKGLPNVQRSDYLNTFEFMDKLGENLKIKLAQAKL
#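 IDH1-R132H (0.5 ug/mL dispensed) in pH 7.5 Tris buffer was preincubated 30 min with compound, then given a substrate mix of 0.016 mM NADPH and 2 mM alpha-KG for 80 min at room temperature; remaining NADPH was read by diaphorase/resazurin fluorescence.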
# * hit, by the source's call; i = inactive; ? = inconclusive; · = no result given; ! = a repeat was not active; [ ] = another dose, or the depositor's remark. Unless noted, calls come from the whole dose curve; as a rule, active = well fitted curve in the direction sought with a large enough effect; inconclusive = small, poorly fitted or top-dose-only effect, or another doubt; inactive = no such curve, though single readings can be large; an effect the other way counts as inactive or inconclusive.
SMILES,aSyn rescue,TDP-43 yeast inh,LDHA inh,Abeta rescue,FUS suppressor,IDH1 R132H inh
Cc1cc(Cl)ccc1OCC(=O)N1CCN(c2ncccn2)CC1,7%,?,-2,i,i,2%
C=Cc1ccc(Cn2c(C(=O)O)c(CNCc3ccc(F)cc3)c3ccc(C)cc32)cc1,·,9%,2,i,32µM*,-10%
CC1(C)Cc2c(C#N)c(N3CCN(C(=O)c4ccccc4)CC3)nc(-c3ccco3)c2CS1,0%,0%,3,i,i,-1%
Cc1nc(N2CCCC2)ncc1C(=O)NCc1cccc(Cl)c1,·,14µM*,-10,i,i,·
NC(=O)c1ccc(COC(=O)CCC(=O)c2ccc(Cl)cc2)c([N+](=O)[O-])c1,·,·,-1,·,·,·
COc1cccc(-c2nnc(-c3ccco3)o2)c1,-12%,16µM*,-5,i,i,4%
O=C(CSC1CCCCC1)c1ccc(O)cc1O,·,·,-9,·,·,·
Cc1ncc(-c2ccc(S(=O)(=O)Nc3ccc(C)c(C)c3)cc2)o1,·,·,18,·,·,·
C/C(=C\C(=S)Nc1ccccc1)Nc1ccccc1,-2%,13µM*,-6,i,i,-1%
CCCCCCCCCCOC(=O)C[N+](C)(C)Cc1ccccc1,·,·,9,·,·,·
C=CCNc1nc(-c2cc3ccccc3o2)cs1,-1%,13µM*,-3,i,·,2%
COc1ccccc1NC(=O)CSc1ccc(-c2cccs2)nn1,-18%,22µM*,2,i,i,4%
O=C(Nc1cc(Cl)ccc1Cl)c1cc([N+](=O)[O-])cc(Br)c1O,-87%,·,-54*,·,·,·
COc1cc(NC(=O)C2CC(c3c(F)cccc3Cl)=NO2)cc(OC)c1OC (stereo not given),-13%,22%,-3,i,i,-1%
CCOc1cc(C=NN=C2c3ccccc3-c3ccccc32)ccc1O,22%,14µM*,1,i,·,1%
N#Cc1nc(-c2ccccc2Cl)oc1N1CCOCC1,-5%,?,-32*!,i,?,3%
CC(C)(C)c1ccc(C(=O)O/N=C(\N)c2ccccc2)cc1,-49%,3.2µM*,-4,i,i,7%
CC1CCN(S(=O)(=O)c2ccc(C(=O)OC(C)C(=O)N(C)C3CCCCC3)cc2)CC1 (stereo not given),-6%,-19%,-9,i,i,-20%
COC(=O)c1ccc2nc(-c3ccccc3)c(Cc3ccccc3OC)n2c1,-6%,35µM*,-14,i,i,·
Cc1cc(/C=N/NC(=O)C(O)(c2ccccc2)c2ccccc2)c(C)n1-c1cccc(C(=O)O)c1,-6%,1%,2,i,i,3%
C/C(=N/NC(=O)c1cc2ccccc2cc1O)C1C(=O)c2ccccc2C1=O,-2%,16%,-21,i,7.1µM*,17%
COc1ccc2ncc(C(=O)c3ccc(C)c(C)c3)c(N3CCOCC3)c2c1,·,·,3,·,·,·
CC1=Nc2cc(C(=O)O)ccc2Sc2ccc(C)cc21,29%,13µM*,-1,i,i,1%
CC12CC3CC(C)(C1)CC(Nc1nc(N4CCOCC4)nc4ccccc14)(C3)C2,9%,20µM*,-2,i,i,-4%
c1coc(C(CNC2CCCC2)N2CCCC2)c1 (stereo not given),·,·,1,·,·,·
SMILES,aSyn rescue,TDP-43 yeast inh,LDHA inh,Abeta rescue,FUS suppressor,IDH1 R132H inh
CN(C)c1ccc(NC(=S)NCC2CCCO2)cc1 (stereo not given),0%,8%,0,i,i,6%
O=C(O)c1ccc(OCC2CCCCC2)cc1,·,·,2,·,·,·
O=C(Nc1cccc2c1CCCC2)c1ccccc1Cl,-6%,11%,-7,i,i,0%
CC(C)c1ccc(Nc2ccc3cc(S(=O)(=O)N4CCCC4)ccc3n2)cc1,·,·,7,·,·,·
Cc1oc2cc(OC(=O)c3ccc4c(c3)OCO4)ccc2c(=O)c1-c1ccccc1,·,·,-30*,·,·,·
Fc1ccc(C[n+]2csc3ccccc32)cc1,-9%,28µM*,-5,i,·,4%
CCCCCS(=O)(=O)c1oc(-c2cccs2)nc1S(=O)(=O)c1ccc(C)cc1,·,11%,-4,i,i,15%
O=C(O)c1ccc(Sc2ccccc2C(=O)O)c([N+](=O)[O-])c1,·,·,10,·,·,·
Cc1c(C(=O)N2CCN(S(=O)(=O)c3ccccc3)CC2)oc2ccccc12,4%,16µM*,-4,i,i,-1%
COc1ccccc1NC(=O)c1ccc(-c2nn(C)c(=O)c3ccccc23)cc1,16%,16%,-2,i,i,3%
CC(NC(=O)c1ccc(NC(=O)C2CC2)s1)c1ccc(Cl)cc1 (stereo not given),·,·,-6,·,·,·
COc1cccc(C(=O)c2sc(Nc3ccc(Cl)cc3C)nc2N)c1,·,·,7,·,·,·
COCCn1c(C)cc(C(=O)CSc2nnc(Nc3ccccc3)s2)c1C,·,·,6,·,·,·
C[C@@H]1CN([C@H](C)CO)C(=O)CCCn2nncc2CO[C@@H]1CN(C)S(=O)(=O)c1ccccc1F,-4%,16µM*,4,i,i,-6%
Nc1nc2c(s1)CCc1c-2cnn1-c1ccccc1,11µM*,0%,21,i,i,21%
C=C(C)n1c(=O)n(Cc2ccccc2C)c2ccccc21,0%,11µM*,-2,i,i,1%
CCN(CC)C(=O)C1CCCN(c2ncnc3c2cnn3-c2ccc(Cl)cc2)C1 (stereo not given),3%,20µM*,4,i,?,4%
COC1=C(Br)C(=O)c2ncccc2C1=O,16µM*,28%,40,i,·,28%
CC1(Cc2ccc3c(c2)OCO3)C(=O)Nc2c(Cl)ccc(Cl)c21 (stereo not given),22µM*,?,0,i,i,·
COc1ccccc1N1CCN(C(=O)Nc2cccc(Cl)c2)CC1,6%,-4%,-7,i,i,-1%
NC(=O)C1CCN(Cc2ccc(C(F)(F)F)cc2)CC1,·,·,-4,·,·,·
O=C(COc1ccc(F)cc1)NC1CCCN(c2ncccn2)C1 (stereo not given),·,·,-1,·,·,·
CCOC(=O)c1sc(=S)n(-c2ccc(Cl)cc2)c1C,1%,25µM*,-6,i,i,7%
Fc1ccc2[nH]c3c(NCCN4CCOCC4)ncnc3c2c1,-5%,4%,-35*,i,i,-1%
CCn1cnc2c1c(=O)n(CC(=O)Nc1ccc3c(c1)OCCO3)c(=O)n2Cc1ccccc1,·,·,-2,·,·,·
